This is part of a sample that, as a whole, favours compounds with a hit. Of some 83,000 tested, about 20% had one in any assay.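 The endpoint reported here, percent growth, reads 100 for growth as untreated, 0 for no net growth and -100 for all cells dead.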 A number with no mark means an inactive call. The source made the active and inactive calls. How the source made its calls: active means growth percent below 10; inactive means the rest.
Legend:
Assay in all cases: NCI-60 one-dose screen, 48 h (100 = growth as untreated, 0 = no growth, -100 = all killed)
Conditions in all cases: 10 µM unless noted
[1] = system: EKVX NSCLC
[2] = system: SN12C renal
[3] = system: UO-31 renal
[4] = system: TK-10 renal
[5] = system: ACHN renal
[6] = system: CAKI-1 renal
[7] = system: A498 renal
[8] = system: CCRF-CEM leukemia
[9] = system: MOLT-4 leukemia
[10] = system: SR leukemia
[11] = system: RPMI-8226 leukemia
[12] = system: OVCAR-8 ovarian
[13] = system: OVCAR-5 ovarian
[14] = system: OVCAR-4 ovarian
[15] = system: SK-OV-3 ovarian
[16] = system: IGROV1 ovarian
[17] = system: OVCAR-3 ovarian
[18] = system: HS 578T breast
[19] = system: NCI/ADR-RES ovarian
[20] = system: T-47D breast

Row | SMILES | growth [1] | growth [2] | growth [3] | growth [4] | growth [5] | growth [6] | growth [7] | growth [8] | growth [9] | growth [10] | growth [11] | growth [12] | growth [13] | growth [14] | growth [15] | growth [16] | growth [17] | growth [18] | growth [19] | growth [20]
1 | C=C(C[C@](O)(C(=O)/C=C/c1ccc(Cl)cc1)C(=O)OC)c1ccccc1 | 82.8% | 74.8% | 52.6% | 64.6% | 72.2% | 68.5% | 97.1% | 40.8% | 62.9% | 23.3% | -20.3% (active) | 50.2% | 105% | 84.4% | 95.7% | 81.2% | 61.7% | 104% | 59.2% | 36.2%
2 | Cc1ccc(C(=O)Nc2ccc(Cl)cc2C(=O)NCc2ccccc2)cc1 | 80.3% | 97.7% | 76.5% | 105% | 86.4% | 77.7% | 79.2% | 73.9% | 51.4% | 37.1% | 77.8% | 87.9% | 100% | 79.5% | 117% | 84.1% | 91.6% | 89.7% | 72.5% | 94%
3 | COc1cc2c(cc1OCCCOc1ccc(-c3cc4ccccc4c4ccccc34)cc1)N=C[C@@H]1CCCN1C2=O | -74.1% (active) | -73.5% (active) | -59.3% (active) | -75.6% (active) | -85.3% (active) | -19.6% (active) | -82.8% (active) | 6.61% (active) | 17.4% | 102% | 0.228% (active) | -6.49% (active) | -69.5% (active) | -77.1% (active) | -19.3% (active) | -72.3% (active) | -48.4% (active) | -15.3% (active) | -46.1% (active) | -66.4% (active)
4 | O=[N+]([O-])c1ccc(N/N=C\c2ccccc2[N+](=O)[O-])nc1 | 101% | 103% | 97.8% | 116% | 102% | 83% | 83.4% | 97.8% | 93.5% | 92.4% | 102% | 107% | 124% | 120% | 121% | 106% | 109% | 97.7% | 108% | 107%
5 | C/C(=N/N=C(N)N)c1ccc(N)cc1 | 119% | 95.9% | 69.8% | 104% | 102% | 38% | 103% | 124% | 109% | 49.3% | 190% | 111% | 105% | 100% | 105% | -12.3% (active) | 93.1% | 73.3% | 103% | 94.7%
6 | O=C(c1nn(-c2ccc(Cl)cc2)cc1O)n1nc(C(F)(F)F)cc1-c1ccccc1 | 31.5% | 45.9% | 37% | 69.3% | 38.8% | -20.6% (active) | 76% | 0.973% (active) | 13.1% | -30.4% (active) | -10.4% (active) | 22.9% | 58.7% | 29.2% | 23.2% | 34.9% | -1.65% (active) | 15.8% | 19.4% | 44.9%
7 | CCC(CC)NCCCCCNc1cc(OC)cc2cccnc12 | 104% | 87.2% | 71.2% | 83.5% | 94.8% | 97.2% | 72.7% | 114% | 98.1% | 109% | 115% | 93.5% | 88.9% | 32.1% | 97.7% | 111% | 83.3% | 91.2% | 83.3% | 73.8%
8 | C/C(=N\N1CC(=O)NC1=O)c1ccc([N+](=O)[O-])o1 | 90.8% | 102% | 85.1% | 105% | 105% | 109% | 76.7% | 106% | 99.5% | 95.9% | 71% | 98.2% | 111% | 105% | 109% | 99.6% | 102% | 108% | 93.7% | 102%

Reference: PubChem BioAssay (NCI)
